Experimental data taken from PubChem BioAssay (NCI).
This is part of a sample that, as a whole, favours compounds with a hit. Of some 83,000 tested, about 20% had one in any assay.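 Results are percent growth after 48 hours of single-concentration exposure. 100 means growth as in untreated cells, lower positive values show inhibition; negative values down to -100 show cell death.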 The source made the active and inactive calls. Rule for the calls: active = growth percent below 10; inactive = the rest.

Tests used:
Test in all cases: NCI-60 one-dose screen, 48 h (100 = growth as untreated, 0 = no growth, -100 = all killed)
Conditions in all cases: 10 µM unless noted
[1] = tested on: HCT-15 colon
[2] = tested on: HT29 colon
[3] = tested on: SNB-75 CNS
[4] = tested on: SNB-19 CNS
[5] = tested on: U251 CNS
[6] = tested on: PC-3 prostate
[7] = tested on: SK-MEL-5 melanoma
[8] = tested on: UACC-62 melanoma
[9] = tested on: LOX IMVI melanoma
[10] = tested on: SK-MEL-28 melanoma
[11] = tested on: SK-MEL-2 melanoma
[12] = tested on: EKVX NSCLC
[13] = tested on: SN12C renal
[14] = tested on: UO-31 renal
[15] = tested on: TK-10 renal
[16] = tested on: ACHN renal
[17] = tested on: CAKI-1 renal
[18] = tested on: A498 renal
[19] = tested on: CCRF-CEM leukemia
[20] = tested on: MOLT-4 leukemia

Measured: growth

CCS(=O)(=O)c1ncnc2nc[nH]c12
inactive: [1] 101% | [2] 93.2% | [3] 90.9% | [4] 97.9% | [5] 95.6% | [6] 76.4% | [7] 98.7% | [8] 94.1% | [9] 101% | [10] 107% | [11] 100% | [12] 99.3% | [13] 94.5% | [14] 92.6% | [15] 98.2% | [16] 106% | [17] 99.6% | [18] 92.8% | [19] 93.3% | [20] 103%

C=C1C(=O)O[C@H]2[C@H]1CC/C(COC(=O)CSCC(=O)OC/C1=C/CC[C@@]3(C)O[C@H]3[C@H]3OC(=O)C(=C)[C@@H]3CC1)=C\CC[C@@]1(C)O[C@@H]21
active: [1] 5.12% | [2] -26% | [9] -25.2% | [10] -3.76% | [14] 3.4% | [15] 9.84% | [16] 2.35% | [19] -7.55% | [20] -3.7%
inactive: [3] 81.8% | [4] 69.1% | [5] 34.3% | [6] 46.9% | [7] 63.2% | [8] 42.4% | [11] 68% | [12] 57.7% | [13] 22.1% | [17] 76.4% | [18] 81.1%

CC1Cc2c(ncn3c(-c4ccc(F)cc4)nnc23)N(C)c2ccccc21 (configuration not stated)
active: [3] -7.85%
inactive: [1] 72% | [2] 18.3% | [4] 48.5% | [5] 39.3% | [6] 63% | [7] 96.7% | [8] 73.5% | [9] 12.6% | [10] 85.4% | [11] 99.6% | [12] 32.8% | [13] 19.8% | [14] 27.6% | [15] 21.8% | [16] 44% | [17] 55.5% | [18] 28.3% | [19] 49.3% | [20] 82.1%

C[C@H]1[C@H]2[C@H]3CC[C@@H]4[C@@]5(C)CC[C@H](O)C(C)(C)[C@@H]5CC[C@@]4(C)[C@]3(C)CC[C@]23CO[C@]1(C)[C@@H](C(=O)/C=C\c1cccnc1)C3
inactive: [1] 38.5% | [2] 99.5% | [3] 72.8% | [4] 71.6% | [5] 58.6% | [6] 21.3% | [7] 37% | [8] 41.5% | [9] 51.5% | [10] 66.2% | [11] 87.3% | [12] 101% | [13] 62.7% | [15] 31.9% | [16] 41.6% | [17] 55.6% | [18] 72.9% | [19] 30.8% | [20] 25.2%

C=CCc1cc(C)ccc1NC(C(=O)NCC(=O)OC)c1ccccc1 (configuration not stated)
inactive: [1] 91.8% | [2] 98.4% | [3] 88.9% | [4] 105% | [5] 97.8% | [6] 89.1% | [7] 102% | [8] 95.4% | [9] 103% | [10] 101% | [11] 96.4% | [12] 93.9% | [13] 91.4% | [14] 80.6% | [15] 106% | [16] 98.5% | [17] 88.1% | [18] 94.6% | [19] 105% | [20] 97.1%

CC1=C(C)C(=O)C(Nc2cccc(C(=O)OC(C)(C)C)c2)=C(Br)C1=O
active: [19] 8.53%
inactive: [1] 73.2% | [2] 118% | [3] 59.7% | [4] 84.6% | [5] 90.7% | [6] 71.7% | [7] 96% | [8] 79.2% | [9] 34.9% | [10] 101% | [11] 106% | [12] 103% | [13] 85.7% | [14] 71.6% | [15] 122% | [16] 87.5% | [17] 96.4% | [18] 87.3% | [20] 12.5%

Cc1oc2nc[nH]c(=O)c2c1C(=O)/C=C/c1ccc(Br)cc1
inactive: [2] 15.3% | [4] 23.5% | [5] 12% | [6] 25.5% | [8] 13.2% | [10] 23.9% | [11] 11.9% | [12] 19.7% | [14] 19.4% | [15] 40.9% | [17] 28.4% | [18] 23.7%
active: [1] -27.4% | [3] -2.44% | [7] 8.55% | [9] -90.6% | [13] 1.76% | [16] 1.43% | [19] 6.65% | [20] 8.42%

CCCCCCCCCCCCCCCCCC1OCC(COC(=O)O[C@]2(CC)C(=O)OCc3c2cc2n(c3=O)Cc3cc4ccccc4nc3-2)O1 (some centres not stated)
inactive: [1] 83.5% | [2] 79.6% | [3] 79.6% | [4] 57.6% | [5] 56.5% | [6] 77.8% | [7] 84.6% | [8] 31.6% | [9] 59.7% | [10] 111% | [11] 116% | [13] 49% | [14] 73.1% | [15] 95.5% | [16] 62.9% | [17] 65.7% | [18] 88.6% | [19] 29.2% | [20] 43.3%

Cc1cc(O)c(C2=NN(c3ccc(S(N)(=O)=O)cc3)C(/C=C/c3ccccc3)C2)cc1Cl (configuration not stated)
active: [8] -10.9%
inactive: [1] 85.7% | [2] 33.5% | [3] 51.3% | [4] 66.4% | [5] 22.5% | [6] 32.6% | [7] 19.1% | [9] 18.5% | [10] 23.9% | [11] 34.1% | [13] 66.4% | [14] 78.2% | [15] 68.3% | [16] 33.1% | [17] 48.7% | [18] 39.9% | [19] 66.2% | [20] 73.3%

Cc1ccc(C(=O)N/N=C/c2cccc([N+](=O)[O-])c2)cn1
inactive: [1] 109% | [2] 114% | [3] 94.2% | [4] 98.5% | [5] 107% | [6] 95.4% | [7] 98.9% | [8] 98.1% | [9] 105% | [10] 103% | [11] 111% | [12] 104% | [13] 105% | [15] 118% | [16] 107% | [17] 87.1% | [18] 84.9% | [19] 96.7% | [20] 92.1%

COC(=O)C(Cc1ccccc1)NC(=O)NC(=O)NC(=O)CI (configuration not stated)
inactive: [1] 12% | [2] 50.1% | [3] 98.9% | [4] 126% | [5] 101% | [6] 87.6% | [7] 89.7% | [10] 51.8% | [11] 94.9% | [12] 103% | [13] 17.2% | [15] 75.9% | [16] 75.7% | [18] 124%
active: [8] 6.21% | [9] -78.8% | [17] -69.3% | [19] -50.8% | [20] -30.7%

CCCCn1c(-c2ccc(-c3nc(-c4ccc(Cl)cc4)no3)cc2)nc(-c2ccccc2)c1-c1ccccc1
inactive: [1] 77.2% | [2] 90.2% | [3] 80.5% | [4] 83.5% | [5] 87% | [6] 70.4% | [7] 97.9% | [8] 71.5% | [9] 31.3% | [10] 90.8% | [11] 103% | [13] 83.2% | [15] 126% | [16] 60.3% | [17] 82.4% | [18] 89.1% | [19] 69.7% | [20] 65.6%
active: [12] -93.7%

COc1ccc(/C=C(\C#N)n2nnc3c(F)cccc32)cc1
inactive: [1] 13.8% | [2] 13.4% | [4] 30.7% | [5] 23.7% | [6] 29.8% | [7] 32.3% | [8] 29.5% | [9] 19.8% | [10] 36.4% | [11] 24.1% | [13] 24.2% | [14] 39.4% | [15] 45.3% | [16] 28.3% | [17] 24.8% | [19] 18.9% | [20] 14.4%
active: [3] -58.8% | [18] -29.1%

COc1cc(C)c(Cc2cnc(N)nc2N)cc1OC
inactive: [1] 113% | [2] 109% | [3] 104% | [4] 98.9% | [5] 97.7% | [6] 94.3% | [7] 105% | [8] 99.5% | [9] 94.9% | [10] 118% | [11] 87% | [13] 105% | [14] 88.4% | [15] 116% | [16] 96.6% | [17] 97.8% | [18] 107% | [19] 108% | [20] 62.6%
